SMILES strings stand for the structures. Hit rate of the full screen: of about 87,000 compounds, about 540 (0.62%) were called active. The sample holds actives, similar compounds and a random draw of the others, so the mix is not that of the screen. The rule behind the calls is not given here. Results with a measured potency or affinity are listed apart.

The nature of this experiment: inhibitors of MT1-MMP promoter transcription, cell-based, luciferase reporter, luminescence (AID 618).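 Note: actives suppress MT1-MMP promoter-driven transcription so potencies describe inhibitors.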 As to conditions: MT1-MMP promoter luciferase reporter cells. On the technique in general: In a reporter assay the amount or activity of a reporter protein is the signal.
Consider `CCOC(=O)C1=C(C)N(Cc2ccccc2)C(=O)NC1c1ccc(OC)cc1` (centres undefined), for which the molecule was called inactive.
For the molecule `CCOC(=O)CNC(=O)C(CC(C)C)NC(=O)C1CCCCC1` (centres undefined), the outcome was inactive.
Under `O=C(OCn1ncc(Br)c(Br)c1=O)c1c(F)cccc1F` stands “active”; under `c1ccc2sc(N3CCOCC3)nc2c1`, “inactive”; under `COc1ccc2c(c1)Cc1sc(NC(=O)c3ccco3)nc1-2`, “inactive”.
With `COc1cc(OC)cc(C(=O)Nn2c(C)nc3ccccc3c2=O)c1`, the result was inactive.
As for `Cc1cc(C)n(Cc2ccccc2F)c(=O)c1C#N`, the call was inactive.
Take `CC1=C/C(=N\OS(=O)(=O)c2ccccc2)C=CC1=O`: the outcome was inactive.
Under `N#Cc1nn(-c2ccccc2)nc1N1CCCCC1` stands “inactive”; under `COc1ccc(CCNC(=O)C2CCN(S(C)(=O)=O)CC2)cc1OC`, “inactive”.
Regarding `COc1ncnc2sc(-c3ccccc3)cc12`, the molecule was classed as inactive.
Consider `CCn1c(COc2cccc(C)c2)nnc1SCC(=O)Nc1cccc(C(=O)OC)c1`, for which the molecule was called inactive.
Consider `COc1cccc(C=Nc2ccc3c(c2)OCCO3)c1O`, for which the result was inactive.
Under `CCOCCCn1c(SCC(=O)NC(C)(C)C)nc2ccccc2c1=O` stands “inactive”.
Under `Cc1nc2cc(NC(=O)N3c4ccccc4CC3C)ccc2n1C` (centres undefined) stands “active”; under `OC(CN1C2=NCCN2c2ccccc21)c1ccc(Br)cc1` (centres undefined), “inactive”.
On to `COC(=O)C1=C(C)N(CCCC(=O)O)C(=O)NC1c1ccccc1Cl` (centres undefined), for which the molecule was classed as inactive.
Under `COc1ccccc1Oc1ccc2c(c1)C(=O)N(c1cccc(O)c1)C2=O` stands “inactive”; under `CSCCC1C(=O)OC2(C)CC(C)(C)NC(=S)N12` (centres undefined), “inactive”.
Take `CC(C)(C)c1cc(NCCCn2ccnc2)n2ncc(-c3ccc(Cl)cc3)c2n1`: the molecule was called inactive.
Under `CS(=O)(=O)N(CC(=O)NCCSC1CCCCC1)c1ccc2c(c1)OCO2` stands “inactive”.
For the molecule `Cc1nnc2ccc(N3CCN(C(=O)c4ccccc4)CC3)nn12`, the call was inactive.
`O=C(Cn1cnc2ccccc2c1=O)OCC(=O)c1ccc2c(c1)OCCO2`: the outcome was inactive.
Under `O=C(CCCO)c1ccc2c(c1)OCCO2` stands “inactive”; under `Cc1ccc2nc(SCC(=O)Nc3cc(C(F)(F)F)ccc3N3CCOCC3)[nH]c2c1`, “active”.
Regarding `CCOC(=O)C(C)Oc1cccc2c(=O)n(CC(=O)NCc3ccco3)ccc12` (centres undefined), the call was active.
As to `Cc1cccc(N2CCN(C(=O)c3cc4c(=O)n(C)c5ccccc5c4n3C)CC2)c1C`, the outcome was inactive.
As for `COc1cccc(-c2ccc(C#N)c(OC(=O)c3ccc(Cl)cc3)n2)c1`, the entry is “inactive”.
Under `COC(=O)C1CCN(C(=O)c2ccc(NC(C)=O)cc2)CC1` stands “inactive”.
`CCOC(=O)c1ccc2nc3c(cc2c1)CCS3`: the molecule was classed as inactive.
Take `CCOc1ccccc1NC(=O)CN(c1ccc(OC)cc1)S(=O)(=O)c1c(C)noc1C`: the outcome was inactive.
On to `COc1ccccc1OCC(=O)Nc1nc(-c2ccc(S(=O)(=O)N3CCOCC3)cc2)cs1`, for which the outcome was inactive.
Under `Cc1sc2nc(SCC(=O)N3CCCC3)[nH]c(=O)c2c1C` stands “inactive”.
In the case of `CCc1cc(=O)oc2cc(OCC(=O)N3CCc4ccccc43)ccc12`, the result was inactive.
Under `COc1ccc(S(=O)(=O)Cc2ccc(C(=O)N3CCc4ccccc4C3)o2)cc1` stands “inactive”; under `COCCCNC(=O)c1ccc2c(c1)OCO2`, “inactive”; under `COCCN(CC(=O)NCc1ccccc1)C(=O)CCC(=O)Nc1nccs1`, “inactive”.
As for `c1ccc(-c2nnc(-c3ccccn3)nc2NC2CCCCC2)cc1`, the entry is “active”.
Under `CCn1c(SCC(=O)N2CCN(c3ccc(F)cc3)CC2)nc2ccccc2c1=O` stands “inactive”.
Turning to `COc1ccccc1NC(=O)c1ccc(N)cc1`, the result was inactive.
As for `N#CC1(Nc2ccccc2)C(=O)Nc2ccccc21` (centres undefined), the entry is “inactive”.
As for `CCc1ccc(OCc2ccc(C(=O)NCc3ccccn3)o2)cc1`, the entry is “inactive”.
Consider `CC1(c2ccccc2)NC(=O)N(CC(=O)N2CCOCC2)C1=O` (centres undefined), for which the molecule was called inactive.
As to `CCCC/C(O)=C1\C(=O)CC(C)(C)CC1=Nc1ccccc1OC`, the molecule was classed as inactive.
Consider `CC(=O)c1ccc(NS(=O)(=O)c2ccc(CC(C)C)cc2)cc1`, for which the result was inactive.
Take `CN(C)CCCN1c2ccccc2Sc2ccccc21`: the outcome was inactive.
For the molecule `CC1=CC(C)(C)N(S(=O)(=O)c2ccc(C)cc2)c2ccccc21`, the call was active.
As for `CCc1nnc(NC(=O)CSc2nc3c(cc2C#N)CCC3)s1`, the entry is “inactive”; as for `CCOc1cc(/C=N/n2cnnc2)cc(Br)c1O`, “inactive”; as for `Cc1c(C(=O)Nc2ccccn2)oc2ccccc12`, “inactive”.
Under `Cc1ccc(NC(=O)CS(=O)CC(=O)NCC2OCCc3ccccc32)c(C)c1` (centres undefined) stands “inactive”.
For `c1ccc(Sc2ncnc3c2oc2ccccc23)cc1`, the molecule was classed as inactive.
Under `COc1ccc(OCc2cccc(C(=O)Nc3cc(C)on3)c2)cc1` stands “inactive”; under `c1ccc(Nc2ccccn2)cc1`, “inactive”; under `c1ccc(-c2nc(-c3ccncc3)no2)cc1`, “inactive”.
Under `CCOC(=O)N1CCN(C(=O)c2ccc3nc(N4CCC(C)CC4)sc3c2)CC1` stands “inactive”.
Under `Cc1ccc(CC2CC(=O)N(c3cc(C)on3)C2=O)cc1` (centres undefined) stands “inactive”; under `CCOc1nc(NC2CCCCC2)nc(NC(C)(C)C)n1`, “inactive”.
Turning to `CN(C)CC(=O)c1c[nH]c2ccccc12`, the molecule was called inactive.
As for `COc1ccc(OC)c(NC(=O)Cc2coc3cc(C)cc(C)c23)c1`, the entry is “inactive”; as for `COc1ccc(C(=O)NC(=O)Nc2cc(C)ccn2)cc1`, “active”; as for `CCOC(=O)Nc1cccc(Nc2ccccc2)c1`, “inactive”.
As for `O=C(O)CCc1nn2cc(-c3ccccc3)nc2[nH]c1=O`, the entry is “inactive”.
For the molecule `CCCn1c(=O)c2ccccc2n2c(SCC(=O)c3cc(C)n(CCOC)c3C)nnc12`, the molecule was classed as inactive.
Under `Cc1cc(S(=O)(=O)Nc2ccc(N(C)C)cc2)c(C)s1` stands “inactive”.
Under `Cc1cc2c(N)cccc2nn1` stands “inactive”.
Under `Oc1ccc(Nc2nc3ccccc3nc2Nc2ccc(O)cc2)cc1` stands “inactive”; under `Nc1ccc2nc(-c3ccccc3)[nH]c2c1`, “inactive”; under `CC(C)(C)c1ccc(C(=O)C=[N+]=[N-])cc1`, “inactive”.
Consider `CC(=O)Nc1ccc(NC(=O)C2CCCN(c3ncccn3)C2)cc1` (centres undefined), for which the result was inactive.
As for `OC(COc1ccccc1)CSc1ncn[nH]1` (centres undefined), the call was inactive.
As for `Cc1cccc(N=C2NN=C(c3ccc4c(c3)OCCO4)CS2)c1`, the entry is “inactive”; as for `Cc1cc(C)cc(C(=O)N2CC(=O)Nc3ccccc32)c1`, “active”.
For `CCCCOc1ccc(C(=O)Nc2cccc(C)n2)cc1`, the outcome was inactive.
For the molecule `O=C(O)c1cccc(COc2ccccc2Cl)c1`, the outcome was active.
`c1ccc2oc(SCc3cn4ccccc4n3)nc2c1`: the molecule was classed as inactive.
As to `CC(=O)c1ccc(-c2nc3ccccc3n2C)o1`, the molecule was classed as inactive.
As for `COc1ccc(OC)c(S(=O)(=O)n2nc(-c3ccccc3)cc2N)c1`, the entry is “inactive”.
With `O=C(c1ccc(F)cc1)C(CN1CCOCC1)c1ccccc1` (centres undefined), the outcome was active.
With `c1ccc(Nc2ccccc2Nc2ccccn2)nc1`, the result was inactive.
On to `CSc1ccccc1N=CC1=C(O)CC(C)(C)CC1=O`, for which the molecule was called inactive.
Consider `Cc1ccc(C)c(OCCCCn2ccnc2)c1`, for which the result was inactive.
With `O=C(NCCCN=C1NS(=O)(=O)c2ccccc21)c1ccco1`, the outcome was inactive.
In the case of `Cc1ccc2nc3n(c(=O)c2c1)CCCCC3`, the result was inactive.
Under `NC(=O)c1ccccc1N/C=C/C(=O)c1ccc(F)cc1` stands “inactive”.
In the case of `Cc1ccccc1-c1nc2cc(N)ccc2o1`, the molecule was called inactive.
In the case of `CC(C)Cc1nnc(NC(=O)CCN2C(=O)c3ccccc3C2=O)s1`, the molecule was called inactive.
Under `Clc1ccc(-c2nc(N3CCCCC3)nc3ccccc23)cc1` stands “inactive”; under `COc1ccc(-c2nnn(CC(=O)NCc3ccccc3)n2)cc1OC`, “inactive”.
As to `Cc1ccc(-c2nnc(Nc3ccccc3)o2)cc1`, the molecule was classed as active.
On to `CCCCn1c(CCNC(=O)CCC)nc2ccccc21`, for which the outcome was inactive.
As for `COc1ccccc1NC(=O)N1CCN(c2ccc3nncn3n2)CC1`, the entry is “inactive”; as for `Nc1c(C(=O)Nc2ccccc2)sc2nc3c(c(-c4ccco4)c12)CCC3`, “inactive”; as for `Cc1cccc(NC(=O)c2cc3n(n2)C(C(F)(F)F)CC(c2ccc4c(c2)OCO4)N3)c1` (centres undefined), “inactive”.
Under `CCC(=O)c1ccc(OCCSc2ncccn2)cc1` stands “inactive”; under `COc1ccc(CCN(C(=O)c2ccccc2)C2=CC3CCC(C2)N3C)cc1OC` (centres undefined), “inactive”; under `C=CCNc1nc(-c2ccccc2)nc(-n2ccnc2)n1`, “inactive”.
Under `Cc1nc(SCC(=O)NC2CCCC2)[nH]c(=O)c1Cc1ccccc1` stands “inactive”; under `Cc1ccc(C)c(CN2C(=O)C3(OCCCO3)c3ccccc32)c1`, “inactive”; under `Cc1cc(C(=O)CN2C(=O)C3CC=CCC3C2=O)c(C)n1-c1ccccc1` (centres undefined), “inactive”.
On to `CCC1=C2CC[C@H]3C(=O)N(CC(=O)OC)C(=O)[C@H]3[C@H]2[C@@]2(Cc3ccccc3)C(=NCCc3c[nH]c4ccccc34)OC(=O)N2C1=O`, for which the molecule was called inactive.
Under `CCc1ccc(-c2nc(-c3ccncc3)no2)cc1` stands “inactive”; under `O=C(CN1C(=O)C2C3C=CC(C3)C2C1=O)N1CCc2ccccc2C1` (centres undefined), “inactive”; under `O=C(O)CNS(=O)(=O)c1cc(Cl)c(Cl)cc1Cl`, “inactive”.
Under `Cc1cc(C(=O)CSc2nc3ccccc3[nH]2)c(C)n1C` stands “inactive”; under `c1ccc(-n2nnc3c(N4CCOCC4)ncnc32)cc1`, “active”; under `COc1ccc(C(=O)NCCC2=CCCCC2)cc1OC`, “inactive”.
As for `COCc1nnc(NC(=O)c2cc(Cl)ccc2OC)s1`, the entry is “inactive”; as for `COc1cccc(-c2cc(C(F)(F)F)n3nc(N)nc3n2)c1`, “inactive”; as for `Cc1ccc(S(=O)(=O)N2CCN(C(=O)N3CCOCC3)C2c2ccc(N(C)C)cc2)cc1` (centres undefined), “inactive”.
Turning to `CC(Cc1ccccc1)NC(=O)C1CCCNC1=O` (centres undefined), the call was inactive.
With `CSc1nc2sc3c(c2c(=O)n1C)CCC(C)C3` (centres undefined), the call was inactive.
With `O=C(CSc1nnc(COc2ccc(F)cc2)o1)N1c2ccccc2CCc2ccccc21`, the molecule was classed as inactive.
As for `O=C(CN(CC1CCCO1)C(=O)CCC(=O)Nc1nccs1)NCc1ccc2c(c1)OCO2` (centres undefined), the entry is “inactive”.
Under `O=C(COC(=O)c1cccs1)c1ccc2ccccc2c1` stands “inactive”; under `CC(=O)c1ccc(NC(=O)C(C)Sc2nnnn2C)cc1` (centres undefined), “inactive”; under `CCOC(=O)c1c(N)sc(C(=O)Nc2ccc3c(c2)OCO3)c1C`, “active”.
Take `COc1cccc(Oc2nnnn2-c2ccccc2)c1`: the result was inactive.
For the molecule `Clc1ccc(-n2ncc3c(N4CCCC4)ncnc32)cc1`, the call was inactive.
As for `CSc1sc(C(=O)O)c2c1C(=O)CCC2`, the entry is “inactive”; as for `Cc1nc(-c2ccccc2)cs1`, “inactive”.
For the molecule `CNC(=O)Nc1ccccc1F`, the result was inactive.
With `CNC(=O)C1CCCN1S(=O)(=O)c1ccc(OC)cc1` (centres undefined), the call was inactive.
Under `O=C(CSc1nnc(Cc2cccs2)n1Cc1ccco1)Nc1ccc(Cl)cc1Cl` stands “inactive”.

The values are drawn from PubChem BioAssay AID618 (Sanford-Burnham Center for Chemical Genomics, 2007).
